GAA850 FXN act: activators of GAA850 frataxin (FXN) promoter; AID 540364; 0.56% of 360,000 active; activation, % at 6 µM; HEK293 lucGAA850 FXN promoter luciferase reporter, 24 h; percent of 10 µM SAHA response;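 active = activation above the average of all compounds screened plus 3 SD, cutoff fixed separately per campaign, cut at about 7.5% in these data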
AHR activator: activates the human aryl hydrocarbon receptor. AHR-responsive luciferase reporter cells, luminescence. activation, % at 5 µM. 2.5% of 320,000 active. AID 2796; in the data active = activation above about 47%
HSF1 activator: increases HSF-1 driven luciferase reporter signal; NIH3T3-HGL HSF-1 luciferase reporter, MG132, 8 h; 100% = twice DMSO control signal; activation, % at 9 µM; 1.7% of 300,000 active;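 active = mean replicate activation of at least 50% with a set share of replicates each reaching 50%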
HSF1 inhib: HSF1 inhibition | AID 2098 | NIH3T3-HGL HSE-luciferase, MG132-induced, luminescence 8 h; hits give low values | 0.77% of 300,000 active | activity change, negative = inhibition, % at 7.5 µM (by protocol);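 active = more than half of replicate wells show activity change below -50%, luminescence cut by over half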;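 also: luciferase reports HSF-1 transcriptional activity via heat shock element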
Large screens that a line does not name were inactive. Hits are enriched below; roughly 4.6% of the tested compounds scored in any of these assays.

Cc1cccc(NC(=O)c2cc(-c3cc(C)ccc3O)n[nH]2)c1	HSF1 activator 104
CCOC(=O)c1cc2c(=O)n3ccccc3nc2n(Cc2ccco2)c1=NC(=O)c1ccccc1OC	HSF1 activator 100
CCSc1nc2ccccc2n1C(=O)/C=C/c1ccc(OC)c(OC)c1	HSF1 activator 82
CCn1c(CNC(=O)COc2ccc(C(C)C)cc2)nnc1SCC(=O)NC1CCCCC1C (configuration not stated)	none
CCOC(=O)Cn1c(COc2ccccc2OC)[n+](C)c2ccccc21	HSF1 inhib -84
COC(=O)C1=C(C(=O)OC)SC(=C2C(=S)C(C)(C)N(C(=O)C3CC3)c3ccccc32)S1	none
CCOC(=O)C(Nc1ccc2ccccc2c1)C(=O)OCC	HSF1 activator 59
O=C(CN1C(=O)c2ccccc2S1(=O)=O)c1ccccc1Cl	HSF1 inhib inconclusive
COc1ccc(S(=O)(=O)N/N=c2\oc3c(OC)cccc3cc2S(=O)(=O)c2ccc(C)cc2)cc1OC	HSF1 activator 85.8
CCn1c(/C=C/c2c(C)[nH]c3ccccc23)nc2ccccc2c1=O	AHR activator 65
CC1(C)Cc2c(C#N)c(NCc3ccco3)nc(-c3ccco3)c2CO1	none
Cc1cccc(/C=N\NC(=O)c2ccccc2-n2cccc2)c1	none
Cc1ccc(C)c(NC(=O)CCN2CCN(c3ccccc3F)CC2)c1	none
Cc1ccc(O)c(CNc2cnc3ccccc3c2)c1	none
O=C(c1ccc([N+](=O)[O-])cc1[N+](=O)[O-])n1cnc2ccccc21	AHR activator 59.1
Cn1c(=O)c2c(nc(N/N=C/c3ccc(OC(=O)c4ccco4)cc3)n2Cc2ccc(F)cc2)n(C)c1=O	HSF1 activator 56
CCn1cc(C(=O)NCC2CCCO2)c(=O)c2cc(S(=O)(=O)N3CCCCCC3)ccc21 (configuration not stated)	none
Cc1ccc(CCNC(=O)CN2CCN(Cc3ccccc3F)C2=O)cc1	none
COc1ccc(C)cc1Nc1n[n+](-c2ccccc2)c(-c2cc(OC)c(OC)cc2Br)s1	none
CCOc1ccccc1N(CC(=O)N1CCN(Cc2ccccc2)CC1)S(=O)(=O)c1ccccc1	none (no result: AHR activator, HSF1 activator, HSF1 inhib)
Cc1cccc(N2CCN(c3cccc(C)c3)C2c2cccnc2)c1	HSF1 activator 67
COc1ccc(C(O)c2nc(-c3ccc(F)cc3OC)cs2)cc1 (configuration not stated)	none (no result: AHR activator, HSF1 activator, HSF1 inhib)
CC(=O)Nc1ccc2ccccc2c1	none
COc1cc(C(=O)Nc2cccc(-c3nc4cc(C)cc(C)c4o3)c2)cc(OC)c1OC	none (no result: AHR activator, HSF1 activator, HSF1 inhib)
O=C(NCc1ccco1)C(c1cccs1)N(C(=O)C1COc2ccccc2O1)c1cccc(O)c1 (configuration not stated)	none
O=C(Nc1ncc(Cc2cccc(Cl)c2)s1)C1=NCCN1	none
Cc1cc(-c2nnc(CCC(=O)N(CC3CC3)CC3CCCO3)o2)no1 (configuration not stated)	none
COc1ccccc1NC(=O)CSc1nnc(-c2ccc(NC(C)=O)cc2)n1C	none
O=C(c1cnn2c(C(F)(F)F)cc(-c3ccccc3)nc12)N1CCCCC1c1cccnc1 (configuration not stated)	AHR activator 50
Cc1sc2nc(C3CC3)nc(SCC(=O)N3CCc4ccccc4C3)c2c1C	HSF1 activator 68
S=c1[nH]nc(-c2ccncc2)n1Cc1ccco1	HSF1 inhib -69
COc1ccc(/C=C(/C#N)c2cccnc2)cc1OC	AHR activator 64
CCNC(=S)/N=C(/Nc1ccc(OC)cc1)Nc1nc(C)cc(C)n1	none
O=C1c2ccccc2NC(c2ccc(O)cc2)N1/N=C/c1ccc(O)cc1 (configuration not stated)	HSF1 activator 70
Cc1c(C(=O)NCc2ccccn2)oc2ccc(Br)cc12	AHR activator 48
Nc1ccc(-c2nc3cc([N+](=O)[O-])ccc3o2)cc1	HSF1 activator 58
CCOc1ccc(OCC(=O)N2CCN(S(=O)(=O)c3ccccc3)CC2)cc1	none (no result: AHR activator, HSF1 activator, HSF1 inhib)
CN(CC(=O)Nc1ccccc1Br)C(=O)c1cccn1C	HSF1 inhib -67
COc1cc(-c2nnc(SC/C=C/c3ccccc3)n2N)cc(OC)c1OC	HSF1 activator 79
Cc1ccccc1/C=C1\C(=O)Nc2ccc(F)cc21	none
O=C(Nc1ccc(F)cc1)N1CCc2ccccc2C1	AHR activator 69
NC(=O)c1cc(Cl)ccc1OCC(=O)Nc1ccc2c(c1)OCO2	AHR activator 51 (no result: HSF1 activator, HSF1 inhib)
CC(C)Cc1cc(C(=O)NCCCN2CCOCC2)no1	none
Cc1ccc(Cl)cc1N1CCN(C(=S)NCc2ccco2)CC1	none
CCOc1ccc(/C=N/n2c(C)nc3ccccc3c2=O)cc1	none
Cc1ccc(S(=O)(=O)N(Cc2cc3cc4c(cc3[nH]c2=O)OCCO4)CC2CCCO2)cc1 (configuration not stated)	none
Cc1ccc2c(CC(=O)Nc3sccc3C(N)=O)coc2c1	HSF1 activator 84
Cc1ccc2c(CC(=O)NCC(=O)Nc3c(C)cccc3C)coc2c1	none
Nc1nonc1-n1nnc(C(=O)N/N=C/c2cccnc2)c1CSC1=NCCS1	HSF1 activator 96
O=C(Cc1ccccc1)N/N=C/c1cc(Br)c(Br)o1	HSF1 activator 80.3
Cc1cc(=O)n2c(-c3ccccc3C)n[nH]c2n1	none
Cn1nc(-c2ccc(Cl)cc2)c2cc(C(=O)N3CCCC3)sc21	AHR activator 50
CCC(Cc1ccccc1)NC(=O)c1ccc2nc(N3CCOCC3)sc2c1 (configuration not stated)	AHR activator 58.9
Cc1ccc(NC2CC(=O)N(Cc3ccccc3)C2=O)cc1 (configuration not stated)	HSF1 activator 56
CCC1CCCN1Cn1cnc2c([nH]c3ccc(OC)cc32)c1=O (configuration not stated)	none
COCCN1Cc2cccc(C(=O)NC3CCCCCC3)c2C1=O	none
Cc1ccc(-c2[nH]ncc2C(=O)c2ccc(Br)cc2)c(O)c1	HSF1 activator 71
CCc1ccc(N2C(=O)Cc3c2nc(N)c(C#N)c3N)cc1	AHR activator 52
O=C(CCS(=O)(=O)c1ccccc1)Nc1nc(-c2ccccn2)cs1	AHR activator 54
CC1CCN(c2ccc(NC(=O)c3ccc(Br)o3)cc2)CC1	HSF1 activator 53
CCn1c(=O)c(-c2nc3ccccc3[nH]2)c(O)c2ccccc21	AHR activator 69 (no result: GAA850 FXN act)
CC(=O)c1c(C(C)=O)c(C)n(-c2nc(-c3ccc(Br)cc3)c(C)s2)c1C	AHR activator 56
CCOC(=O)Cc1ccc(Nc2nc3cc(-c4ccccc4C)sc3c(=O)n2C)cc1	none (no result: AHR activator, HSF1 activator, HSF1 inhib)
Cc1ccc2c(c1)N=C(c1ccccc1)CC(C(Cl)Cl)=N2	AHR activator 62, HSF1 activator 61
O=Cc1ccc(OCc2ccc3ccccc3c2)cc1	HSF1 activator 60
Oc1ccc(N=Nc2c(O)ccc3ccccc23)cc1	AHR activator 79
CCOc1ccccc1NC(=O)n1ncc2c(C)cccc21	AHR activator 48
O=C(CNC(=O)C1CCCCC1)OCC(=O)c1ccc(Br)cc1	HSF1 activator 64.6 (no result: AHR activator)

Source: PubChem BioAssay
